Measured values: PubChem BioAssay (EPA / NIEHS)
The source made the active and inactive calls. Rule for the calls: active = hit-call score of the fitted dose curve at least 0.9, where 1 is the maximum; inactive = score below 0.9.

Assay: ATG_TGFb_CIS: Attagene CIS-FACTORIAL HepG2 Assay for human Transforming Growth Factor (TGF) (AID 2282967)
Details: HepG2 Attagene CIS TGFb reporter, mRNA transcription; actives raise or lower the signal
Procedure, shortened: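 Readout: fluorescently labeled reporter cDNA fragments resolved by capillary electrophoresis after RT-PCR. Transfected HepG2 cells dosed for 24 h; endogenous TF activity at TGFB1-linked cis element; gain or loss fitted relative to DMSO.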

| SMILES | outcome | AC50 |
| --- | --- | --- |
| CCOC=O | inactive |  |
| O=C1C=CC(=O)N1c1cccc(N2C(=O)C=CC2=O)c1 | inactive |  |
| COC1=CC(=O)C[C@@H](C)[C@]12Oc1c(Cl)c(OC)cc(OC)c1C2=O | inactive |  |
| Cc1ccccc1OCC(=O)O | inactive |  |
| CCOC(=O)c1nc(C(Cl)(Cl)Cl)n(-c2ccc(Cl)cc2Cl)n1 |  | 27.8 µM (active) |
| O=C(F)C(F)(F)C(F)(F)C(F)(F)C(F)F | inactive |  |
| O=C1Cc2ccccc2N1c1c(Cl)cccc1Cl | inactive |  |
| COCC1CCC(CO)CC1 (stereo unspecified) | inactive |  |
| Brc1cc(Br)c(Oc2c(Br)cc(Br)c(Br)c2Br)cc1Br | inactive |  |
| CCCCCCCCC1CCC(=O)O1 (stereo unspecified) | inactive |  |
| Oc1c(Cl)ccc(Cl)c1Cl | inactive |  |
| CC1CCC(C(=O)O)CC1 (stereo unspecified) | inactive |  |
| CC(C)(c1ccc(Oc2ccc(N)cc2)cc1)c1ccc(Oc2ccc(N)cc2)cc1 | inactive |  |
| C=CC(=O)OCC(CO)(COCC(COC(=O)C=C)(COC(=O)C=C)COC(=O)C=C)COC(=O)C=C | inactive |  |
| N=C(N)c1ccc(OCCCCCOc2ccc(C(=N)N)cc2)cc1 | inactive |  |
| O=P(O)(O)CCC(F)(F)C(F)(F)C(F)(F)C(F)(F)C(F)(F)C(F)(F)F | inactive |  |
| O=C(OC(=O)C(F)(F)C(F)(F)F)C(F)(F)C(F)(F)F | inactive |  |
| Clc1ccc2c(Cl)ccnc2c1 | inactive |  |
| CCc1ccccc1O | inactive |  |

| SMILES | outcome | AC50 |
| --- | --- | --- |
| CCCCCCCCCC=CCC1CC(=O)OC1=O (stereo unspecified) | inactive |  |
| CCCCC(CC)C(=O)OCCOCCOCCOCCOC(=O)C(CC)CCCC (stereo unspecified) | inactive |  |
| FC(F)=C(F)C(F)(F)C(F)(F)C(F)(F)C(F)F | inactive |  |
| O=CC(F)(F)C(F)(F)C(F)(F)F | inactive |  |
| COC(=O)CC(C(C)=O)C(=O)OC (stereo unspecified) | inactive |  |
| O=C(c1cc(O)c(O)c(O)c1)c1ccc(O)c(O)c1O | inactive |  |
| COc1ccccc1NC(=O)c1cc2ccccc2cc1O | inactive |  |
| CCCCCCOC(=O)c1ccc(O)cc1 |  | 50.8 µM (active) |
| CCCCc1oc2ccccc2c1C(=O)c1cc(I)c(OCCN(CC)CC)c(I)c1 | inactive |  |
| CC(=O)Nc1ccc(S(N)(=O)=O)cc1 | inactive |  |
| c1cc[nH]c1 | inactive |  |
| O=C(O)CCC(F)(F)C(F)(F)C(F)(F)C(F)(F)C(F)(F)F | inactive |  |
| O=CC(F)(F)C(F)(F)C(F)(F)C(F)F | inactive |  |
| FC1(F)C=CC(F)(F)C1(F)F | inactive |  |
| Cc1cc(Cc2cc(C)cc(C(C)(C)C)c2O)c(O)c(C(C)(C)C)c1 |  | 56.6 µM (active) |
| Oc1ccc(Cc2ccccc2O)cc1 | inactive |  |
| CCCCN(C)C | inactive |  |
| CC1CCC(CO)CC1 (stereo unspecified) | inactive |  |
| O=C(O)CCC(F)(F)C(F)(F)C(F)(F)C(F)(F)C(F)(F)C(F)(F)F | inactive |  |

Assay: ATG_VDRE_CIS: Attagene CIS-FACTORIAL HepG2 Assay for human Vitamin D Receptor Element (VDRE) (AID 2282968)
Details: HepG2 VDRE cis-reporter transcription, actives raise or lower the signal
Procedure, shortened: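 Steps: transfect HepG2 with multiple reporter transcription units; dose chemicals 24 h; isolate RNA; RT-PCR; label with 6-FAM primer extension; HpaI digest; capillary electrophoresis. Curves fitted both directions against DMSO.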

| SMILES | outcome | AC50 |
| --- | --- | --- |
| CCOC=O | inactive |  |
| O=C1C=CC(=O)N1c1cccc(N2C(=O)C=CC2=O)c1 | inactive |  |
| COC1=CC(=O)C[C@@H](C)[C@]12Oc1c(Cl)c(OC)cc(OC)c1C2=O | inactive |  |
| Cc1ccccc1OCC(=O)O | inactive |  |
| CCOC(=O)c1nc(C(Cl)(Cl)Cl)n(-c2ccc(Cl)cc2Cl)n1 | inactive |  |
| O=C(F)C(F)(F)C(F)(F)C(F)(F)C(F)F | inactive |  |
| O=C1Cc2ccccc2N1c1c(Cl)cccc1Cl |  | 1.4 µM (active) |
| COCC1CCC(CO)CC1 (stereo unspecified) | inactive |  |
| Brc1cc(Br)c(Oc2c(Br)cc(Br)c(Br)c2Br)cc1Br | inactive |  |
| CCCCCCCCC1CCC(=O)O1 (stereo unspecified) | inactive |  |
| Oc1c(Cl)ccc(Cl)c1Cl | inactive |  |
| CC1CCC(C(=O)O)CC1 (stereo unspecified) | inactive |  |
| CC(C)(c1ccc(Oc2ccc(N)cc2)cc1)c1ccc(Oc2ccc(N)cc2)cc1 |  | 3.6 µM (active) |
| C=CC(=O)OCC(CO)(COCC(COC(=O)C=C)(COC(=O)C=C)COC(=O)C=C)COC(=O)C=C |  | 0.722 µM (active) |
| N=C(N)c1ccc(OCCCCCOc2ccc(C(=N)N)cc2)cc1 |  | 87.5 µM (active) |
| O=P(O)(O)CCC(F)(F)C(F)(F)C(F)(F)C(F)(F)C(F)(F)C(F)(F)F | inactive |  |
| O=C(OC(=O)C(F)(F)C(F)(F)F)C(F)(F)C(F)(F)F | inactive |  |
| Clc1ccc2c(Cl)ccnc2c1 | inactive |  |
| CCc1ccccc1O |  | 27.9 µM (active) |

| SMILES | outcome | AC50 |
| --- | --- | --- |
| CCCCCCCCCC=CCC1CC(=O)OC1=O (stereo unspecified) | inactive |  |
| CCCCC(CC)C(=O)OCCOCCOCCOCCOC(=O)C(CC)CCCC (stereo unspecified) |  | 27.8 µM (active) |
| FC(F)=C(F)C(F)(F)C(F)(F)C(F)(F)C(F)F | inactive |  |
| O=CC(F)(F)C(F)(F)C(F)(F)F | inactive |  |
| COC(=O)CC(C(C)=O)C(=O)OC (stereo unspecified) | inactive |  |
| O=C(c1cc(O)c(O)c(O)c1)c1ccc(O)c(O)c1O | inactive |  |
| COc1ccccc1NC(=O)c1cc2ccccc2cc1O |  | 6.49 µM (active) |
| CCCCCCOC(=O)c1ccc(O)cc1 |  | 49.9 µM (active) |
| CCCCc1oc2ccccc2c1C(=O)c1cc(I)c(OCCN(CC)CC)c(I)c1 |  | 9.14 µM (active) |
| CC(=O)Nc1ccc(S(N)(=O)=O)cc1 | inactive |  |
| c1cc[nH]c1 | inactive |  |
| O=C(O)CCC(F)(F)C(F)(F)C(F)(F)C(F)(F)C(F)(F)F | inactive |  |
| O=CC(F)(F)C(F)(F)C(F)(F)C(F)F | inactive |  |
| FC1(F)C=CC(F)(F)C1(F)F | inactive |  |
| Cc1cc(Cc2cc(C)cc(C(C)(C)C)c2O)c(O)c(C(C)(C)C)c1 | inactive |  |
| Oc1ccc(Cc2ccccc2O)cc1 |  | 64.5 µM (active) |
| CCCCN(C)C | inactive |  |
| CC1CCC(CO)CC1 (stereo unspecified) | inactive |  |
| O=C(O)CCC(F)(F)C(F)(F)C(F)(F)C(F)(F)C(F)(F)C(F)(F)F | inactive |  |
